Our source for the growth inhibition values is PubChem BioAssay (NCI).

Several values for one entry are separate records, joined by “and”; a condition that tells them apart may be missing. Equal entries are not always repeated. This is part of a sample that, as a whole, favours compounds with a hit. Of some 79,000 tested, about 15% had one in any assay. Values without a mark were called inactive. Activity calls are given as the source filed them. Rule as the data show it: active = growth inhibition above about 70%; inactive = the rest.

The test can be described thus: NCI Yeast Anticancer Drug Screen. Data for the rad50 strain (AID 155).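 Also: 0% = growth of vehicle-only cultures of the same strain.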 As to conditions: S. cerevisiae rad50 strain growth inhibition, active compounds read high. As for the experimental part: Growth inhibition of yeast strains with defined genetic alterations is measured as a screen for potential anti-cancer activity. Selected strains with alterations in DNA damage repair or cell cycle control were exposed to compounds and growth inhibition was measured relative to vehicle treated controls. The strain used in this assay is rad50

The mark [1] stands for this setting: at 5.0 µM (retest, dose inferred, filed as 0.5).
Where [2] appears, read: at 50.0 µM (retest, dose inferred, filed as 5.0).

Regarding `Fc1cccc(F)c1C1SCc2nc3cc4ccccc4cc3n21` (stereo unspecified), the growth inhibition was 35% under setting [1], 83% (active) under setting [2] and 23.1% (at 50.0 µM).
Turning to `CCCCC(CC)CNC(=O)CI` (stereo unspecified), the growth inhibition reads like this: under setting [1], 11%; under setting [2], 66%.
Turning to `CCN(CC)c1ccc(/C=C\C(=O)c2ccc(NC(C)=O)cc2)cc1`, the growth inhibition reads like this: under setting [1], -22%; under setting [2], -8%; (at 50.0 µM) 22.8%.
On to `Oc1ccc(Cc2cccc(Cl)c2)c(O)c1`, for which the growth inhibition was -1% under setting [1] and 92% (active) under setting [2].
Take `O=[N+]([O-])c1ccc([I+]c2ccccc2)cc1`: the growth inhibition under setting [1] was 86% (active), the growth inhibition under setting [2] is 96% (active) and the growth inhibition (at 50.0 µM) is 82.8% (active).
Turning to `CCCCCCCCCCCCCCCCSC(=NCC)NCC`, the growth inhibition by setting is: under setting [1], 99% (active); under setting [2], 99% (active); (at 50.0 µM) 99.3% (active).
For the compound `O=C(c1ccc(O)c(Br)c1)c1ccc(O)c(Br)c1`, the growth inhibition reads like this: under setting [1], 43%; under setting [2], 99% (active); (at 50.0 µM) 28.7%.
In the same order, the values of `CC/C(=C(/CC)c1ccc(O)cc1)c1ccc(O)cc1` are 16%, 99% (active) and 99% (active).
Taken in the same sequence, the figures for `O=C1C=CC(=O)N1C1CCCCCCCCCCC1` were 32%, 66% and 83.5% (active).
On to `CCCCCCCCCCCC[n+]1ccccc1` (tested in a mixture with another compound), for which the growth inhibition was 34% under setting [1], 96% (active) under setting [2] and 99.1% (active) (at 50.0 µM).
In the case of `CCSc1nc2ccccc2o1`, the growth inhibition under setting [1] is 7%, the growth inhibition under setting [2] was 0% and the growth inhibition (at 50.0 µM) was 54.4%.
Regarding `C(CCc1nn[nH]n1)CCC1CCCCC1`, the growth inhibition is 13% under setting [1] and 98% (active) under setting [2].
As for `CC(=O)Nc1nc(-c2ccccc2)cs1`, the growth inhibition was 1% under setting [1] and 23% under setting [2].
`CCOc1ccc(C=O)cc1OC`: where the note is “at 50.0 µM”, the growth inhibition is -29.6% and -0.5%.
As for `COC(=O)CCC1C(C)(C(C)=O)CCC2C1(C)CCC1(C)C3CC(C)(C)CCC3(C)CCC21C` (stereo unspecified), the growth inhibition (at 50.0 µM) was 1.65% and 1.05%.
The same measure, in the same setting: for `O=C1Nc2c(cc([N+](=O)[O-])cc2[N+](=O)[O-])C1=O` the value was -8.6% and 3.1%; for `Cc1ccc(S(=O)(=O)NN=C2C(C)(C)CC2(C)C)cc1`, -21.9% and 21.2%.
Turning to `OC1COCOC1C1OCOCC1O` (stereo unspecified), the growth inhibition (at 50.0 µM) was 11.2% and -5.6%.
The same measure, in the same setting: the result for `Cc1c2cc(O)c(=O)cc-2oc2cc(O)c(O)cc12` reads 45.9% and 30.5%.
